Measurements: PubChem BioAssay (NCI)
This is part of a sample that, as a whole, favours compounds with a hit. Of some 83,000 tested, about 20% had one in any assay.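 Compound tested at a single concentration for 48 hours in 96-well plates; a percent growth value below 10 was scored as active.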 Calls of active or inactive are those of the source.

Legend:
Assay in all cases: NCI-60 one-dose screen, 48 h (100 = growth as untreated, 0 = no growth, -100 = all killed)
Details in all cases: 10 µM unless noted
HCT-15 colon = system: HCT-15 colon
HT29 colon = system: HT29 colon
SNB-75 CNS = system: SNB-75 CNS
SNB-19 CNS = system: SNB-19 CNS
U251 CNS = system: U251 CNS
PC-3 prostate = system: PC-3 prostate
SK-MEL-5 melanoma = system: SK-MEL-5 melanoma
UACC-62 melanoma = system: UACC-62 melanoma
LOX IMVI melanoma = system: LOX IMVI melanoma
SK-MEL-28 melanoma = system: SK-MEL-28 melanoma

Measured: growth

CC(=O)OC1CCC2(C)C(CCC3C2CC(=O)C2(C)C3CC(Sc3ccc(N(CCCl)CCCl)cc3)C2C(C)=O)C1 (stereo not given)
inactive: HCT-15 colon 50.5% | HT29 colon 11.9% | SNB-75 CNS 111% | SNB-19 CNS 82.7% | U251 CNS 68.1% | PC-3 prostate 85.5% | SK-MEL-5 melanoma 93% | UACC-62 melanoma 67.9% | LOX IMVI melanoma 55.1% | SK-MEL-28 melanoma 99.8%

CC12CCC3C(CCC4Cc5[nH]c6ccccc6c5CC43C)C1CCC2O (stereo not given)
inactive: HCT-15 colon 33.2% | HT29 colon 10.7% | SNB-75 CNS 31.7% | SNB-19 CNS 28% | U251 CNS 20.1% | PC-3 prostate 34.5% | UACC-62 melanoma 31.8% | LOX IMVI melanoma 13.4% | SK-MEL-28 melanoma 54.8%
active: SK-MEL-5 melanoma 2.53%

CCOC(=O)c1c(C)n(Cc2ccccc2)c2cc(CN(C)C)c(O)cc12
inactive: HCT-15 colon 63.4% | HT29 colon 37% | SNB-75 CNS 50.5% | SNB-19 CNS 72.2% | U251 CNS 67.8% | PC-3 prostate 57.4% | SK-MEL-5 melanoma 82.5% | UACC-62 melanoma 58.4% | LOX IMVI melanoma 28.8% | SK-MEL-28 melanoma 80.2%

COc1cc2ncnc(Nc3ccc(F)c(Cl)c3)c2cc1OCC(=O)N1CCN(C)CC1
inactive: HCT-15 colon 93.4% | HT29 colon 90.6% | SNB-75 CNS 92.2% | SNB-19 CNS 79.6% | U251 CNS 101% | PC-3 prostate 86% | SK-MEL-5 melanoma 97.5% | UACC-62 melanoma 98.1% | LOX IMVI melanoma 91.5% | SK-MEL-28 melanoma 102%

CC1(C)C(C(=O)c2cn(CCCCF)c3ccccc23)C1(C)C
inactive: HCT-15 colon 91.9% | HT29 colon 48.8% | SNB-75 CNS 96% | SNB-19 CNS 104% | U251 CNS 86% | PC-3 prostate 85% | SK-MEL-5 melanoma 92.1% | UACC-62 melanoma 88.4% | LOX IMVI melanoma 92.9% | SK-MEL-28 melanoma 116%

O[C@H](CN1CC1)[C@@H](O)CN1CC1
inactive: HCT-15 colon 79.9% | HT29 colon 72.5% | SNB-75 CNS 70.6% | SNB-19 CNS 74.5% | U251 CNS 60.3% | PC-3 prostate 75.8% | SK-MEL-5 melanoma 75.3% | UACC-62 melanoma 72.4% | LOX IMVI melanoma 44.6% | SK-MEL-28 melanoma 106%

C1CCC([PH+](C2CCCCC2)C2CCCCC2[PH+](C2CCCCC2)C2CCCCC2)CC1.O=C(C1[CH-]CCCC1)C1CCCC[N-]1.[Au] (stereo not given)
active: HCT-15 colon 2.02% | HT29 colon -43.7% | SNB-75 CNS -6.22% | SNB-19 CNS -95.2% | U251 CNS -84.1% | PC-3 prostate -6.85% | SK-MEL-5 melanoma -98.8% | UACC-62 melanoma -85.8% | LOX IMVI melanoma -95.9% | SK-MEL-28 melanoma -69.5%

Brc1ccc2c(c1)c(-c1nc(-c3c[nH]c4ncccc34)cs1)cn2CCN1CCCCC1
inactive: HCT-15 colon 20.8% | HT29 colon 27.4% | SNB-75 CNS 67.7% | SNB-19 CNS 90% | U251 CNS 42% | PC-3 prostate 51.4% | SK-MEL-5 melanoma 68.2% | UACC-62 melanoma 78.2% | LOX IMVI melanoma 65.4% | SK-MEL-28 melanoma 106%

Cc1cnc(/C=C/C(=O)O)cc1-c1cc2c(cc1C)C(C)(C)CCC2(C)C
inactive: HCT-15 colon 53.9% | HT29 colon 68.3% | SNB-75 CNS 62.5% | SNB-19 CNS 97.4% | U251 CNS 70.9% | PC-3 prostate 74.8% | SK-MEL-5 melanoma 62.8% | UACC-62 melanoma 65.8% | LOX IMVI melanoma 47.9% | SK-MEL-28 melanoma 41.5%

CCOc1ccccc1C(=O)OCC(Cl)(Cl)Cl
inactive: HCT-15 colon 110% | HT29 colon 96.4% | SNB-75 CNS 98.3% | SNB-19 CNS 107% | U251 CNS 102% | PC-3 prostate 96.5% | SK-MEL-5 melanoma 106% | UACC-62 melanoma 107% | LOX IMVI melanoma 104% | SK-MEL-28 melanoma 118%

COC(=O)[C@@H](C)C[C@H](Cc1ccccc1)NC(=O)c1nc([C@@H](C[C@H](C(C)C)N(C)C(=O)[C@@H](NC(=O)[C@H]2CCCCN2C)C(C)C)OC(C)=O)sc1C(C)C
inactive: SNB-19 CNS 27.7% | PC-3 prostate 21.2% | UACC-62 melanoma 29.4% | SK-MEL-28 melanoma 49.1%
active: HCT-15 colon 5.69% | HT29 colon 1.52% | SNB-75 CNS -0.49% | U251 CNS 6.19% | SK-MEL-5 melanoma -57.3% | LOX IMVI melanoma 9.2%

O=[N+]([O-])c1cc([N+](=O)[O-])c(Nn2c3ccccc3c3ccccc32)c([N+](=O)[O-])c1
inactive: SNB-19 CNS 25.8% | SK-MEL-28 melanoma 11.9%
active: HCT-15 colon 2.82% | HT29 colon -4.7% | SNB-75 CNS -19.7% | U251 CNS 8.04% | PC-3 prostate -10.5% | SK-MEL-5 melanoma -75.9% | UACC-62 melanoma -16.7% | LOX IMVI melanoma 7.47%

O=C(CCCC1CCCCC1)OCC(Cl)(Cl)Cl
inactive: HCT-15 colon 108% | HT29 colon 103% | SNB-75 CNS 101% | SNB-19 CNS 106% | U251 CNS 97% | PC-3 prostate 91.4% | SK-MEL-5 melanoma 107% | UACC-62 melanoma 98.9% | LOX IMVI melanoma 101% | SK-MEL-28 melanoma 113%
